# Data: PubChem BioAssay AID540361 (National Center for Advancing Translational Sciences (NCATS), 2011)
# Results filed as inconclusive are left out. The source made the active and inactive calls. Calls come from the whole dose curve; as a rule, active = well fitted curve in the direction sought with a large enough effect; inconclusive = small, poorly fitted or top-dose-only effect, or another doubt; inactive = no such curve, though single readings can be large or run the other way.
# Biological target: Lysosomal acid glucosylceramidase (Homo sapiens) (UniProt P04062)
# Assay: Activators of Human alpha-Glucosidase as a Potential Chaperone Treatment of Pompe Disease: Alpha-Galactosidase Counter Screen
# Settings: purified human alpha-galactosidase, 4-MU fluorogenic substrate
# From the text: Alpha-glucosidase is responsible for hydrolysis of terminal, non-reducing 1,4-linked alpha-D-glucose residues with release of alpha-D-glucose. It is a lysosomal hydrolase that is required for the degradation of a small percentage (1-3%) of cellular glycogen in human. Deficiency of this enzyme results in glycogen-storage disease type II (GSDII), also referred to as Pompe disease, an autosomal recessive disorder. Structurally normal glycogen is accumulated in lysosomes and cytoplasm in affected patients, primarily in muscle tissues. Excessive glycogen storage within lysosomes may interrupt normal functioning of other organelles and leads to cellular injury. In turn, this leads to enlargement and dysfunction of the entire organ involved (eg, cardiomyopathy and muscle weakness). […]
# This is a fluorogenic enzyme assay with 4-methylumbelliferyl-[…] as the substrate and human alpha-galactosidase as the enzyme preparation. […] 4-methyllumbelliferone, can be excited at 365 nm and emits at 440 nm which can be detected by a standard fluorescence plate reader. […] In the AC50 values were determined from concentration-response data modeled with the standard Hill equation. […] (5) Add 2 ul stop solution (1M NaOH and 1M Glycine mixture, pH 10) (6) Detect the assay plate in a ViewLux plate reader (PerkinElmer) with Ex=365 nm and Em=440nm. […]
structure (smiles),measurement,value
CCCN1CNc2c(c(=O)[nH]c(=S)n2CCc2cccc(Cl)c2Cl)C1,Potency,9.13 µM (active)
